Rab9 prom act: activates the Rab9 promoter; 320,000 tested, 2.8% active; Huh7 Rab9 promoter-luciferase reporter, luminescence, 24 h; Potency, µM (top dose mostly 9.22 µM), inactives show top-dose activation, negative = inhibition, hits mostly activators; also: % of control where 0% means no effect; nearly all actives have a fitted effect of over 60% in size
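Promoter activation is measured as luciferase luminescence in Huh7 cells stably transfected with a Rab9 promoter–luciferase construct, following 24 h compound exposure at 37 °C and 10 min reagent incubation at ambient temperature.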
FLuc modulator: firefly luciferase modulation, counter-screen for miR-21 project; 360,000 tested, 6.9% active; AID 588342; Potency, µM (series often up to 57.5 µM), without a hit: top-dose activity change, negative = inhibition, hits mostly inhibitors; P08659; purified FLuc, Km substrates, luminescence inhibition;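 also: plate controls were vehicle for no effect and reference inhibitor for full effect; nearly all actives have a fitted effect of over 55% in size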
Target sequence (P08659 whole entry, looked up): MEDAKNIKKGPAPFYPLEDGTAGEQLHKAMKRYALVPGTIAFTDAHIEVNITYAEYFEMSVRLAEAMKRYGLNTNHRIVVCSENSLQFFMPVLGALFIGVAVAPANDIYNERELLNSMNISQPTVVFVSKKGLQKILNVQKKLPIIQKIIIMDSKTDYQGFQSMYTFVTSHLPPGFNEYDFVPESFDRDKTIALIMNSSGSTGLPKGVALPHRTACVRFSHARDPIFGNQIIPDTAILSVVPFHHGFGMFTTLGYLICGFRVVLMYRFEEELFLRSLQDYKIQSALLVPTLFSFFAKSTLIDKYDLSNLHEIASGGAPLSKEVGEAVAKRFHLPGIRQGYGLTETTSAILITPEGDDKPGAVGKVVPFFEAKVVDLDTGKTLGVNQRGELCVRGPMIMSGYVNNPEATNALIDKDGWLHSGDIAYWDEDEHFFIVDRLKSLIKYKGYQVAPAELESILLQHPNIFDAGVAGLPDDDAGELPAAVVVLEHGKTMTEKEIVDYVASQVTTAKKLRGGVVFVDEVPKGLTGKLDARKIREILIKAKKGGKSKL
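Biochemical qHTS of compounds, final roughly 60 µM downward over six points, against 10 nM purified firefly luciferase using Km concentrations of substrates (10 uM D-luciferin, 10 uM ATP) in Tris acetate pH 7.5 buffer; luminescence output.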
SMN2 splice up: SMN2 splice variant enhancement. HEK293 SMN2-luciferase splicing reporter, luminescence, 30-36 h. AID 1458. Potency, µM (titrated, usually from 46.1 µM), for the others: top-dose activity change, positive = activation, hits mostly activators. 210,000 tested, 2.8% active; also: % of control where 0% means no effect; nearly all actives have a fitted effect of over 55% in size
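HEK293 cells carry an SMN2 […]–luciferase reporter in which exon 7 inclusion puts luciferase in frame. Cells were plated 10-12 h before compound addition, then incubated 30-36 h at 37C. ONE-Glo luminescence was read; sodium butyrate at 4.5 mM final served as control.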
ELG1 genotoxic: inducers of genotoxicity in HEK293T ELG1-luciferase cells; 330,000 tested, 1.3% active; Potency, µM (highest dose often 46 µM), without a hit: at the top dose activity change, positive = activation, actives largely listed as activators; HEK293T ELG1-luciferase reporter, luminescence, 16 h; AID 504466; also: % of control where 0% means no effect; nearly all actives have a fitted effect of over 60% in size
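HEK293T cells expressing luciferase-tagged ELG1 were exposed to compound or DMSO vehicle for 16 hr at 37 °C and 5% CO2. Luciferase activity was then measured with ONE-Glo after 30 min at room temperature.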
NPC1 prom act: NPC1 promoter activation. Huh7 NPC1 promoter luciferase reporter, 24 h. Potency, µM (titrated, usually from 9.22 µM), for the others: at the top dose activation, hits mostly activators. 320,000 tested, 2.4% active; also: % of control where 0% means no effect; nearly all actives have a fitted effect of over 60% in size
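Luminescence from an NPC1 promoter-driven luciferase reporter in stably transfected Huh7 cells was measured after 24 h compound treatment at 37 °C, followed by 10 min ambient incubation with luciferase detection reagent.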
* = called active by the depositor; ? = inconclusive; nt = no result given; [ ] = remark or other dose. This is a sample that favours compounds with a hit; in the whole collection about 7.5% have one here. Calls follow the shape of the dose curve; as a rule, active = well fitted curve in the direction sought with a large enough effect; inconclusive = small, poorly fitted or top-dose-only effect, or another doubt; inactive = no such curve, though single readings can be large; an effect the other way counts as inactive or inconclusive. Potency is read from the fitted curve at half-maximal effect.

SMILES	Rab9 prom act	FLuc modulator	SMN2 splice up	ELG1 genotoxic	NPC1 prom act
CCc1ccc(/C=C2\SC(=S)N(CCCC(=O)Nc3ccccn3)C2=O)cc1	-20%	15µM*	-57%	-1%	-21%
O=C(CCN1C(=O)/C(=C/c2ccc(Cl)cc2)SC1=S)Nc1ccc(C(=O)O)cc1	0%	11µM*	nt	0%	-5%
Clc1ccc(OCc2nnc(-c3ccccc3Br)o2)cc1	13%	?	2%	7%	10%
CCOc1ccc(NS(=O)(=O)c2ccc(-c3cc(C)no3)s2)cc1	nt	-18%	nt	nt	nt
CCn1cnc2cc(NCc3nc4ccccc4n3Cc3ccccc3)ccc21	2.8µM*	5.4µM*	?	?	3.5µM*
COc1cccc(-c2noc(-c3cc4ccccc4oc3=O)n2)c1OC	nt	2.7µM*	nt	nt	nt
Cc1ccc2nc(NC(=O)COC(=O)c3ccco3)sc2c1	nt	13µM*	30%	nt	nt
Cc1cccc(-n2ccc(=O)c(C(=O)Nc3ccc(S(=O)(=O)Nc4nccc(C)n4)cc3)n2)c1	-4%	3%	nt	10%	1%
O=C(CNC(=O)c1ccc2c(c1)OCO2)NCCOc1ccc(Cl)cc1	nt	nt	nt	2%	nt
COc1cc(OC)cc(C(=O)N2CCC(c3ccncc3)CC2)c1	nt	0%	nt	nt	nt
O=C(Nc1ccc(F)cc1)Nc1ccc2c(c1)CCC2	2.2µM*	?	nt	?	2.5µM*
CCCN(C(=O)c1cc(S(=O)(=O)N2CCCCCC2)ccc1OC)C1CCS(=O)(=O)C1 (stereo not given)	2%	3%	nt	0%	-1%
O=C1NC(c2ccccc2)=N/C1=C/c1ccco1	3.2µM*	2.1µM*	13µM*	?	3.5µM*
CC1(C)SC2C(NC(=O)Cc3ccccc3)C(=O)N2C1C(=O)O (stereo not given)	nt	nt	10%	nt	nt
Cc1cccc(-n2ncc3c(N4CCC5(CC4)OCCO5)ncnc32)c1	2.5µM*	6.7µM*	nt	?	2.8µM*
Cn1c(/N=C/c2ccc3c(c2)OCO3)nc2ccccc21	-3%	0.24µM*	-3%	2%	-4%
COc1ccc(NC2CCCN(C(=O)c3cccc(N4CCNC4=O)c3)C2)cc1 (stereo not given)	6%	4%	nt	1%	-1%
CCCCCC(=O)/C=C/[C@@H]1[C@@H](C/C=C\CCCC(=O)O)[C@@H](O)C[C@H]1O	nt	nt	7%	nt	nt
COc1ccc(Cl)cc1NC(=O)Cn1c(=O)n(Cc2cccs2)c(=O)c2cccnc21	nt	-7%	-6%	nt	nt
Cc1[nH]c2ccccc2c1/C=N/NC(=O)C1CC1(c1ccccc1)c1ccccc1 (stereo not given)	4%	-9%	-8%	-13%	-3%
COC(=O)c1c(O)c2ccccc2[nH]c1=O	-2%	3%	-11%	1%	-1%
COc1ccccc1-c1noc(CCC(=O)Nc2cc(C(F)(F)F)ccc2Cl)n1	8%	19µM*	-38%	-16%	1%
COc1ccc(NC(=O)COc2ccc(C)cc2)c([N+](=O)[O-])c1	?	?	0%	21µM*	2.8µM*
O=C(COc1ccc2c(c1)CCC2)NCc1ccccc1	-4%	-14%	21%	-1%	-1%
CC(C)(C)Cc1nnc(NC(=O)CCc2ccccc2)s1	?	-3%	nt	8%	?
SMILES	Rab9 prom act	FLuc modulator	SMN2 splice up	ELG1 genotoxic	NPC1 prom act
O=C(CNS(=O)(=O)c1ccc(Br)cc1)N1CCOCC1	-5%	-1%	-9%	0%	-1%
Clc1ccc(CSc2snnc2-c2ccccc2)c(Cl)c1	20%	13µM*	?	?	?
Cc1ccc(NC(=O)c2cccc(NC(=O)N3CCSc4ncccc43)c2)cc1Cl	nt	1%	nt	nt	nt
O=C1N/C(=C/c2ccsc2)C(=O)N1c1ccccc1	2.8µM*	?	29%	?	?
O=C(NC1CCCCC1)C(=S)NC1CCCCC1	3.5µM*	?	14µM*	?	2.8µM*
O=C(Nc1cccc(O)c1)c1noc2c1CCCCC2	?	0.95µM*	10%	?	?
O=c1c(-c2ccc(F)cc2)coc2c3c(ccc12)OCCO3	1.3µM*	?	?	2.6µM*	3.5µM*
O=C(Nc1nc2cc3c(cc2s1)OCO3)c1cccc(N2C(=O)CCC2=O)c1	29%	0.95µM*	nt	8%	24%
CC(C)Cn1c(=O)c2sccc2n2c(CCCC(=O)NCc3ccccc3Cl)nnc12	nt	6%	nt	nt	nt
COc1ccc(S(=O)(=O)c2c(O)c3ccc(C(=O)Nc4ccccc4F)cc3[nH]c2=O)cc1	4%	-17%	nt	0%[9.26 µM]	-4%
CS(=O)(=O)C1=NSC2=NC(=O)/C(=C\c3ccc(-c4ccccc4)o3)C(=N)N21	5%	12µM*	5%	4%	4%
Cc1occc1C(=O)O/N=C(\N)c1ccc(Cl)cc1	4µM*	9.5µM*	nt	?	?
CCC(Sc1nnnn1C)C(=O)Nc1ccc(C(C)=O)cc1 (stereo not given)	?	?	?	18µM*	23%
CC1CCCC(C)N1C(=O)COC(=O)c1ccc2ccccc2n1 (stereo not given)	nt	nt	nt	2%	nt
COc1cccc(COc2ncnc3sccc23)c1	-2%	0%	-6%	4%	0%
NNc1cc([N+](=O)[O-])cc2c1C(=O)N(Cc1ccccc1)S2=O (stereo not given)	1%	?	1%	1%	9%
Cc1ccc(/C=N/NC(=O)c2cc3c(s2)CCCC3)o1	1%	-19%	nt	6%	3%
O=C(Nc1cccc(NC(=O)c2nccc3ccccc23)c1)c1ccco1	3%	8.5µM*	-7%	?	1%
O=C(Nc1ccccc1O)c1cc2cc(Br)ccc2oc1=O	?	?	nt	?	3.5µM*
O=C(COC(=O)c1cccc(NC(=O)c2ccco2)c1)c1ccc(Br)cc1	?	1.7µM*	13%	10%	?
Cc1ccc(-c2nn(Cc3ccccc3)cc2C(=O)N2CCN(c3ccccn3)CC2)cc1	-7%	3%	nt	2%	1%
CCc1ccc2oc(-c3ccc(C)c(NC(=O)c4ccc(C#N)cc4F)c3)nc2c1	nt	17µM*	-10%	nt	nt
Nc1nonc1C(=O)N/N=C\c1cc2c(cc1Cl)OCO2	-2%	?	nt	15%	-7%
O=C(NCC1CCCCC1)c1cc2ccccc2cc1O	27%	12µM*	nt	0%	?
O=C(Nc1ccc(NC(=O)c2ccc3c(c2)OCCO3)cc1)c1ccccc1	-7%	2%	nt	?	-3%
SMILES	Rab9 prom act	FLuc modulator	SMN2 splice up	ELG1 genotoxic	NPC1 prom act
COc1ccccc1/C=C/C=N/NC(=O)c1cnccn1	23%	?	nt	13%	14%
CC1=NN(c2ccccc2C(=O)O)C(=O)C1N=Nc1ccccc1 (stereo not given)	21%	15µM*	nt	-11%	20%
Cc1ccc(S(=O)(=O)n2nc(-c3ccc(Cl)cc3)nc2NCc2ccco2)cc1	14%	6%	?	?	13%
COc1cc2c(cc1OC)C(c1ccc(Cl)cc1)N(c1ccc(C)c(F)c1)C(=O)C2 (stereo not given)	nt	-1%	-31%	nt	nt
CCC(=O)Nc1ccc(NC(=O)c2cccc(OC)c2)nc1	2.2µM*	11µM*	11µM*	?	?
Fc1cc(Br)ccc1COc1ccc(-c2nnco2)cc1	2.5µM*	?	nt	?	2.5µM*
CC(=O)N(C)c1ccc(NC(=O)/C=C/c2ccccc2Cl)cc1	?	6µM*	29%	?	29%

From PubChem
